For 15 compounds, normalised cell number results are on record in PubChem BioAssay.

Molecules are shown by their SMILES.

A short description of the assay: EMT-state selective cytotoxicity in co-culture – imaging, PC-3E GFP, TEM4-18 mCherry, primary screen (AID 1345086).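 Further: cells exposed to compound for 72 h before imaging.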 The conditions noted are these: PC-3E GFP / TEM4-18 mCherry co-culture, imaging cell counts; measured here: mesenchymal TEM4-18 mCherry cell survival; at 1 µM.
With `Nc1nc(Cl)nc2c1ncn2C1O[C@H](CO)[C@@H](O)[C@@H]1F` (stereo not given in full), the normalised cell number was 0.39.
As to `Oc1ccc(Oc2cnc3ccc(Cl)cc3n2)cc1`, the normalised cell number is 1.05.
The result for `CC/C=C1C=C(/C=C/CO)C(=O)O/1` reads 1.06; that for `CCC(=O)O[C@]1(C(=O)SCF)[C@H](C)CC2C3CC(F)C4=CC(=O)C=C[C@]4(C)C3(F)[C@@H](O)C[C@@]21C` (stereo not given in full), 0.9; that for `CC1=C2[C@](C)(C=CC1=O)C[C@H](O)[C@H]1[C@H](C)C(=O)O[C@]21C`, 1.15.
The result for `CC(=O)OCC1O[C@H](Sc2ccc(C)cc2)[C@@H]2[C@@H](OC(=O)N2C(C)=O)C1OC(C)=O` (stereo not given in full) reads 1.05; that for `Cc1ccc(S[C@H]2OC(COCc3ccccc3)C(OC(=O)CCC(=O)O)[C@@H]3OC(=O)N[C@H]23)cc1` (stereo not given in full), 1.1.
The result for `C=C[C@](C)(O)CC[C@@H]1[C@@]2(C)CCCC(C)(C)[C@@H]2CC[C@]1(C)O` reads 1.21.
`CC(C)CCCC(C)[C@H]1CCC2C3C(=O)C=C4C[C@@H](O)CC[C@]4(C)C3CC[C@@]21C` (stereo not given in full) yielded a normalised cell number of 0.95.
Regarding `CC(C)[C@@H]1CC[C@]2(CO2)[C@@H]2C(=O)OCC(C(=O)O)=C[C@H]21`, the normalised cell number is 1.05.
The compound `COC(=O)C1O[C@H](OCc2ccc(OC)cc2)[C@@H](OC(=O)c2ccccc2)[C@@H](OC(=O)c2ccccc2)C1O` (stereo not given in full) returned a normalised cell number of 1.11.
The value for `C=C1OC(=O)C23C1OC(CC(O)C2O)C3C` (stereo not given) was 1.14.
The value for `COC(=O)c1cn(C2CC2)c2c(OC)c(F)c(F)cc2c1=O` was 1; that for `COC(=O)C1O[C@H](OC)[C@@H](OCc2ccccc2)[C@@H](OCc2ccccc2)C1O` (stereo not given in full) was 1.15.
The value for `CCCCCCCCCCCC[C@H](C(=O)O)[C@@H](C)C(=O)O` was 0.97.
